From paper PMC9911399, “Two distinct binding modes provide the RNA-binding protein RbFox with extraordinary sequence specificity”
Where a chain is given by its changes, count along the chain named. The full ranking holds about 16,000 sequences; the median of “ka relative to ugcaugu” is about 0.0091, and the highest 2% start at about 0.032. The full list was thinned out, with the highest values kept by preference.

T1: RBFOX1 RRM (Homo sapiens, UniProt Q9NWB1 109-208)
T1 sequence: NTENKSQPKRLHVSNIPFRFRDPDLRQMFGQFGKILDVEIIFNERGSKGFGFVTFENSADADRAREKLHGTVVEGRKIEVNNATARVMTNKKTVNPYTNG

B1: GAGUCGU (DNA:RNA)
RNA: GGGAGACCGGAAUUCAGAUUGUCCGAGUCGUUUAAAUCCCGUCGUAGCCACCA
DNA 1: CAATCTGAATTCCGGTCTCCC
DNA 2: TGGTGGCTACGACGGGATT
B2: AUGCAAU (DNA:RNA)
RNA: B1 RNA with G25A, A26U, U28C, C29A, G30A
DNA 1: CAATCTGAATTCCGGTCTCCC
DNA 2: TGGTGGCTACGACGGGATT
B3: AGAUGAG (DNA:RNA)
RNA: B1 RNA with G25A, A26G, G27A, C29G, G30A, U31G
DNA 1: CAATCTGAATTCCGGTCTCCC
DNA 2: TGGTGGCTACGACGGGATT
B4: ACGGGCC (DNA:RNA)
RNA: B1 RNA with G25A, A26C, U28G, C29G, G30C, U31C
DNA 1: CAATCTGAATTCCGGTCTCCC
DNA 2: TGGTGGCTACGACGGGATT
B5: UGCCUCC (DNA:RNA)
RNA: GGGAGACCGGAAUUCAGAUUGUCCUGCCUCCUUAAAUCCCGUCGUAGCCACCA
DNA 1: CAATCTGAATTCCGGTCTCCC
DNA 2: TGGTGGCTACGACGGGATT
B6: UGCUGCC (DNA:RNA)
RNA: B5 RNA with C28U, U29G
DNA 1: CAATCTGAATTCCGGTCTCCC
DNA 2: TGGTGGCTACGACGGGATT
B7: UGCCUUG (DNA:RNA)
RNA: B5 RNA with C30U, C31G
DNA 1: CAATCTGAATTCCGGTCTCCC
DNA 2: TGGTGGCTACGACGGGATT
B8: UAGUAGG (DNA:RNA)
RNA: B1 RNA with G25U, C29A, U31G
DNA 1: CAATCTGAATTCCGGTCTCCC
DNA 2: TGGTGGCTACGACGGGATT
B9: GGGGUGU (DNA:RNA)
RNA: B1 RNA with A26G, U28G, C29U
DNA 1: CAATCTGAATTCCGGTCTCCC
DNA 2: TGGTGGCTACGACGGGATT
B10: GGGUGUU (DNA:RNA)
RNA: B1 RNA with A26G, C29G, G30U
DNA 1: CAATCTGAATTCCGGTCTCCC
DNA 2: TGGTGGCTACGACGGGATT
B11: CGGUGUU (DNA:RNA)
RNA: B1 RNA with G25C, A26G, C29G, G30U
DNA 1: CAATCTGAATTCCGGTCTCCC
DNA 2: TGGTGGCTACGACGGGATT
B12: CGGGUGU (DNA:RNA)
RNA: B1 RNA with G25C, A26G, U28G, C29U
DNA 1: CAATCTGAATTCCGGTCTCCC
DNA 2: TGGTGGCTACGACGGGATT
B13: GGUGUGU (DNA:RNA)
RNA: B1 RNA with A26G, G27U, U28G, C29U
DNA 1: CAATCTGAATTCCGGTCTCCC
DNA 2: TGGTGGCTACGACGGGATT
B14: CCCGGGU (DNA:RNA)
RNA: B1 RNA with G25C, A26C, G27C, U28G, C29G
DNA 1: CAATCTGAATTCCGGTCTCCC
DNA 2: TGGTGGCTACGACGGGATT
B15: AUAGGCC (DNA:RNA)
RNA: B5 RNA with U25A, G26U, C27A, C28G, U29G
DNA 1: CAATCTGAATTCCGGTCTCCC
DNA 2: TGGTGGCTACGACGGGATT
B16: CCAGAGA (DNA:RNA)
RNA: B1 RNA with G25C, A26C, G27A, U28G, C29A, U31A
DNA 1: CAATCTGAATTCCGGTCTCCC
DNA 2: TGGTGGCTACGACGGGATT
B17: CUCCCAU (DNA:RNA)
RNA: B1 RNA with G25C, A26U, G27C, U28C, G30A
DNA 1: CAATCTGAATTCCGGTCTCCC
DNA 2: TGGTGGCTACGACGGGATT
B18: UUUCACC (DNA:RNA)
RNA: B5 RNA with G26U, C27U, U29A
DNA 1: CAATCTGAATTCCGGTCTCCC
DNA 2: TGGTGGCTACGACGGGATT
B19: GUAAUGA (DNA:RNA)
RNA: B1 RNA with A26U, G27A, U28A, C29U, U31A
DNA 1: CAATCTGAATTCCGGTCTCCC
DNA 2: TGGTGGCTACGACGGGATT
B20: GAAAUGA (DNA:RNA)
RNA: B1 RNA with G27A, U28A, C29U, U31A
DNA 1: CAATCTGAATTCCGGTCTCCC
DNA 2: TGGTGGCTACGACGGGATT
B21: CGGAUGA (DNA:RNA)
RNA: B1 RNA with G25C, A26G, U28A, C29U, U31A
DNA 1: CAATCTGAATTCCGGTCTCCC
DNA 2: TGGTGGCTACGACGGGATT
B22: GGGAUGA (DNA:RNA)
RNA: B1 RNA with A26G, U28A, C29U, U31A
DNA 1: CAATCTGAATTCCGGTCTCCC
DNA 2: TGGTGGCTACGACGGGATT
B23: GGAUGAA (DNA:RNA)
RNA: B1 RNA with A26G, G27A, C29G, G30A, U31A
DNA 1: CAATCTGAATTCCGGTCTCCC
DNA 2: TGGTGGCTACGACGGGATT
B24: GGAAUGA (DNA:RNA)
RNA: B1 RNA with A26G, G27A, U28A, C29U, U31A
DNA 1: CAATCTGAATTCCGGTCTCCC
DNA 2: TGGTGGCTACGACGGGATT
B25: UCACGAG (DNA:RNA)
RNA: B5 RNA with G26C, C27A, U29G, C30A, C31G
DNA 1: CAATCTGAATTCCGGTCTCCC
DNA 2: TGGTGGCTACGACGGGATT
B26: GCGUGGA (DNA:RNA)
RNA: B1 RNA with A26C, C29G, U31A
DNA 1: CAATCTGAATTCCGGTCTCCC
DNA 2: TGGTGGCTACGACGGGATT
B27: GGAAGUG (DNA:RNA)
RNA: B1 RNA with A26G, G27A, U28A, C29G, G30U, U31G
DNA 1: CAATCTGAATTCCGGTCTCCC
DNA 2: TGGTGGCTACGACGGGATT
B28: UGGCACG (DNA:RNA)
RNA: B5 RNA with C27G, U29A, C31G
DNA 1: CAATCTGAATTCCGGTCTCCC
DNA 2: TGGTGGCTACGACGGGATT
B29: AGGCACC (DNA:RNA)
RNA: B5 RNA with U25A, C27G, U29A
DNA 1: CAATCTGAATTCCGGTCTCCC
DNA 2: TGGTGGCTACGACGGGATT
B30: GGGCACC (DNA:RNA)
RNA: B5 RNA with U25G, C27G, U29A
DNA 1: CAATCTGAATTCCGGTCTCCC
DNA 2: TGGTGGCTACGACGGGATT
B31: AGGCACG (DNA:RNA)
RNA: B5 RNA with U25A, C27G, U29A, C31G
DNA 1: CAATCTGAATTCCGGTCTCCC
DNA 2: TGGTGGCTACGACGGGATT
B32: GGGCACG (DNA:RNA)
RNA: B5 RNA with U25G, C27G, U29A, C31G
DNA 1: CAATCTGAATTCCGGTCTCCC
DNA 2: TGGTGGCTACGACGGGATT
B33: ACGUCGU (DNA:RNA)
RNA: B1 RNA with G25A, A26C
DNA 1: CAATCTGAATTCCGGTCTCCC
DNA 2: TGGTGGCTACGACGGGATT
B34: GGGGCAC (DNA:RNA)
RNA: B1 RNA with A26G, U28G, G30A, U31C
DNA 1: CAATCTGAATTCCGGTCTCCC
DNA 2: TGGTGGCTACGACGGGATT
B35: UGGCAGA (DNA:RNA)
RNA: B5 RNA with C27G, U29A, C30G, C31A
DNA 1: CAATCTGAATTCCGGTCTCCC
DNA 2: TGGTGGCTACGACGGGATT
B36: UGGCACC (DNA:RNA)
RNA: B5 RNA with C27G, U29A
DNA 1: CAATCTGAATTCCGGTCTCCC
DNA 2: TGGTGGCTACGACGGGATT
B37: GGCACGU (DNA:RNA)
RNA: B1 RNA with A26G, G27C, U28A
DNA 1: CAATCTGAATTCCGGTCTCCC
DNA 2: TGGTGGCTACGACGGGATT
B38: ACCACGU (DNA:RNA)
RNA: B1 RNA with G25A, A26C, G27C, U28A
DNA 1: CAATCTGAATTCCGGTCTCCC
DNA 2: TGGTGGCTACGACGGGATT
B39: AGCCACG (DNA:RNA)
RNA: B5 RNA with U25A, U29A, C31G
DNA 1: CAATCTGAATTCCGGTCTCCC
DNA 2: TGGTGGCTACGACGGGATT

target: T1, RBFOX1 RRM; assay: EMSA; HiTS-Eq, 1 nM pool, 10 min; buffer printed only for the single-RNA assays: 10 mM Tris pH 7.5, 150 mM NaCl, 3.4 mM EDTA, 0.001% NP-40, 30 C; conditions: tags: His6 N-terminal (pET28a); label: 5' 32P
Method in brief: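 A pool of RNA with 7 randomized nucleotides, 5′-radiolabelled and with DNA-annealed flanks, was equilibrated at 1 nM for 10 min in 50 µL with purified RbFox RRM, wild type or mutant, across increasing protein concentrations. Free RNA was separated by 8% native PAGE, excised, reverse-transcribed, barcoded by PCR and sequenced. Relative association constants were obtained from read-count changes of each RNA species versus the control reaction and normalised to the cognate motif.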

Binder	binding signal
B1	0.0129 KA relative to UGCAUGU
B2	0.00453 KA relative to UGCAUGU
B3	0.0142 KA relative to UGCAUGU
B4	0.0142 KA relative to UGCAUGU
B5	0.00846 KA relative to UGCAUGU
B6	0.0265 KA relative to UGCAUGU
B7	0.0505 KA relative to UGCAUGU
B8	0.00933 KA relative to UGCAUGU
B9	0.038 KA relative to UGCAUGU
B10	0.0233 KA relative to UGCAUGU
B11	0.0192 KA relative to UGCAUGU
B12	0.0321 KA relative to UGCAUGU
B13	0.0173 KA relative to UGCAUGU
B14	0.00573 KA relative to UGCAUGU
B15	0.0113 KA relative to UGCAUGU
B16	0.0103 KA relative to UGCAUGU
B17	0.00325 KA relative to UGCAUGU
B18	0.00771 KA relative to UGCAUGU
B19	0.0136 KA relative to UGCAUGU
B20	0.0134 KA relative to UGCAUGU

Binder	binding signal
B21	0.0221 KA relative to UGCAUGU
B22	0.0379 KA relative to UGCAUGU
B23	0.0174 KA relative to UGCAUGU
B24	0.0487 KA relative to UGCAUGU
B25	0.0108 KA relative to UGCAUGU
B26	0.0179 KA relative to UGCAUGU
B27	0.0211 KA relative to UGCAUGU
B28	0.0541 KA relative to UGCAUGU
B29	0.00933 KA relative to UGCAUGU
B30	0.0223 KA relative to UGCAUGU
B31	0.0414 KA relative to UGCAUGU
B32	0.0317 KA relative to UGCAUGU
B33	0.00803 KA relative to UGCAUGU
B34	0.0252 KA relative to UGCAUGU
B35	0.0265 KA relative to UGCAUGU
B36	0.0134 KA relative to UGCAUGU
B37	0.0321 KA relative to UGCAUGU
B38	0.00412 KA relative to UGCAUGU
B39	0.00567 KA relative to UGCAUGU
